From PubChem BioAssay AID1159580 (chemical genetic matrix, 2015)
Among all 5,500 compounds or so, about 2,000 (36%) were called active. Roughly 18% stayed inconclusive and do not appear here. No stated cut-off is given here; in the data, active means normalized growth mostly below about 0.91 (no sharp cut-off); inconclusive means no clear call, values can overlap the other calls; inactive means mostly above about 0.92. The list shows a part of the results.

Test: chemical genetic growth profiling, strain panel (AID 1159580);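 further: tested at 20 µM; growth read once vehicle control cultures reached saturation at 30 °C; 1 = growth at the plate median or of vehicle wells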
Conditions: growth OD

Measured: normalized growth

O=C(O)C(O)C(O)C(=O)O (configuration not stated)
inactive: S. cerevisiae deletion strains, locus YJR075W, strain HOC1, stronger effect = lower value 0.993 | S. cerevisiae deletion strains, locus YKL009W, strain mrt4, stronger effect = lower value 0.985 | S. cerevisiae deletion strains, locus YKL068W, stronger effect = lower value 0.98 | S. cerevisiae deletion strains, locus YKL085W, strain MDH1 (second series), stronger effect = lower value 0.986 | S. cerevisiae deletion strains, locus YKL085W, strain MDH1, stronger effect = lower value 0.986 | S. cerevisiae deletion strains, locus YKL160W, strain elf1, stronger effect = lower value 1.01 | S. cerevisiae deletion strains, locus YKL190W, strain CNB1, stronger effect = lower value 0.978 | S. cerevisiae deletion strains, locus YKR001C, strain vps1, stronger effect = lower value 0.983 | S. cerevisiae deletion strains, locus YKR026C, strain gcn3, stronger effect = lower value 1.01 | S. cerevisiae deletion strains, locus YKR091W, strain srl3, stronger effect = lower value 1 | S. cerevisiae deletion strains, locus YLL001W, strain dnm1, stronger effect = lower value 0.992 | S. cerevisiae deletion strains, locus YLL026W, stronger effect = lower value 0.972 | S. cerevisiae deletion strains, locus YLL041C, strain sdh2, stronger effect = lower value 0.994 | S. cerevisiae deletion strains, locus YLR027C, strain aat2, stronger effect = lower value 0.999 | S. cerevisiae deletion strains, locus YLR039C, strain RIC1, stronger effect = lower value 0.961 | S. cerevisiae deletion strains, locus YLR058C, strain SHM2, stronger effect = lower value 0.976 | S. cerevisiae deletion strains, locus YLR102C, strain apc9, stronger effect = lower value 0.988 | S. cerevisiae deletion strains, locus YLR113W, strain HOG1, stronger effect = lower value 0.938 | S. cerevisiae deletion strains, locus YLR221C, strain rsa3, stronger effect = lower value 0.986 | S. cerevisiae deletion strains, locus YLR258W, strain gsy2, stronger effect = lower value 0.998 | S. cerevisiae deletion strains, locus YLR262C, strain YPT6 (second series), stronger effect = lower value 1.01 | S. cerevisiae deletion strains, locus YLR262C, strain YPT6, stronger effect = lower value 0.934 | S. cerevisiae deletion strains, locus YLR268W, strain sec22, stronger effect = lower value 0.971 | S. cerevisiae deletion strains, locus YLR320W, strain mms22, stronger effect = lower value 1 | S. cerevisiae deletion strains, locus YLR330W, strain CHS5, stronger effect = lower value 0.991 | S. cerevisiae deletion strains, locus YLR342W, strain FKS1 (second series), stronger effect = lower value 1.03 | S. cerevisiae deletion strains, locus YLR342W, strain FKS1, stronger effect = lower value 0.997 | S. cerevisiae deletion strains, locus YLR357W, strain rsc2, stronger effect = lower value 0.966 | S. cerevisiae deletion strains, locus YLR370C, strain arc18, stronger effect = lower value 1 | S. cerevisiae deletion strains, locus YLR371W, strain rom2, stronger effect = lower value 0.997 | S. cerevisiae deletion strains, locus YLR384C, strain iki3, stronger effect = lower value 0.988 | S. cerevisiae deletion strains, locus YLR418C, strain cdc73, stronger effect = lower value 0.986 | S. cerevisiae deletion strains, locus YML016C, strain PPZ1, stronger effect = lower value 0.992 | S. cerevisiae deletion strains, locus YML032C, strain rad52, stronger effect = lower value 1 | S. cerevisiae deletion strains, locus YML120C, strain ndi1, stronger effect = lower value 0.998 | S. cerevisiae deletion strains, locus YML124C, strain tub3, stronger effect = lower value 0.997 | S. cerevisiae deletion strains, locus YMR058W, strain fet3, stronger effect = lower value 1.01 | S. cerevisiae deletion strains, locus YMR078C, strain ctf18, stronger effect = lower value 0.984 | S. cerevisiae deletion strains, locus YMR125W, strain sto1, stronger effect = lower value 0.987 | S. cerevisiae deletion strains, locus YMR129W, stronger effect = lower value 0.995 | S. cerevisiae deletion strains, locus YMR205C, strain PFK2, stronger effect = lower value 0.981 | S. cerevisiae deletion strains, locus YMR223W, strain ubp8, stronger effect = lower value 1 | S. cerevisiae deletion strains, locus YMR231W, strain pep5, stronger effect = lower value 1 | S. cerevisiae deletion strains, locus YMR263W, strain SAP30, stronger effect = lower value 0.976 | S. cerevisiae deletion strains, locus YMR307W, strain GAS1, stronger effect = lower value 0.921 | S. cerevisiae deletion strains, locus YNL067W, strain RPL9B, stronger effect = lower value 0.993 | S. cerevisiae deletion strains, locus YNL071W, strain lat1, stronger effect = lower value 0.987 | S. cerevisiae deletion strains, locus YNL128W, strain TEP1, stronger effect = lower value 0.981 | S. cerevisiae deletion strains, locus YNL153C, strain GIM3, stronger effect = lower value 0.979 | S. cerevisiae deletion strains, locus YNL183C, strain NPR1, stronger effect = lower value 0.919 | S. cerevisiae deletion strains, locus YNL209W, strain ssb2, stronger effect = lower value 1.02 | S. cerevisiae deletion strains, locus YNL233W, strain BNI4, stronger effect = lower value 0.986 | S. cerevisiae deletion strains, locus YNL248C, strain rpa49, stronger effect = lower value 0.994 | S. cerevisiae deletion strains, locus YNL250W, strain rad50, stronger effect = lower value 0.987 | S. cerevisiae deletion strains, locus YNL271C, strain bni1, stronger effect = lower value 0.992 | S. cerevisiae deletion strains, locus YNL298W, strain CLA4, stronger effect = lower value 0.988 | S. cerevisiae deletion strains, locus YNL307C, strain MCK1, stronger effect = lower value 0.991 | S. cerevisiae deletion strains, locus YNL322C, strain KRE1 (second series), stronger effect = lower value 0.985 | S. cerevisiae deletion strains, locus YNL322C, strain KRE1, stronger effect = lower value 0.99 | S. cerevisiae deletion strains, locus YNR049C, strain mso1, stronger effect = lower value 1 | S. cerevisiae deletion strains, locus YNR052C, strain pop2, stronger effect = lower value 0.991 | S. cerevisiae deletion strains, locus YOL006C, strain TOP1, stronger effect = lower value 0.97 | S. cerevisiae deletion strains, locus YOL012C, strain htz1 1.53 | S. cerevisiae deletion strains, locus YOL147C, strain pex11, stronger effect = lower value 0.987 | S. cerevisiae deletion strains, locus YOR001W, strain rrp6, stronger effect = lower value 0.991 | S. cerevisiae deletion strains, locus YOR061W, strain CKA2, stronger effect = lower value 0.959 | S. cerevisiae deletion strains, locus YOR069W, strain VPS5, stronger effect = lower value 0.997 | S. cerevisiae deletion strains, locus YOR070C, strain gyp1, stronger effect = lower value 0.984 | S. cerevisiae deletion strains, locus YOR080W, strain dia2, stronger effect = lower value 1 | S. cerevisiae deletion strains, locus YOR083W, strain WHI5, stronger effect = lower value 1.01 | S. cerevisiae deletion strains, locus YOR106W, strain vam3, stronger effect = lower value 0.994 | S. cerevisiae deletion strains, locus YOR136W, strain idh2, stronger effect = lower value 0.997 | S. cerevisiae deletion strains, locus YOR144C, strain elg1, stronger effect = lower value 0.986 | S. cerevisiae deletion strains, locus YOR184W, strain ser1, stronger effect = lower value 1.01 | S. cerevisiae deletion strains, locus YOR231W, strain MKK1, stronger effect = lower value 0.959 | S. cerevisiae deletion strains, locus YOR265W, strain rbl2, stronger effect = lower value 0.995 | S. cerevisiae deletion strains, locus YOR270C, strain vph1, stronger effect = lower value 0.979 | S. cerevisiae deletion strains, locus YOR290C, strain snf2, stronger effect = lower value 1.02 | S. cerevisiae deletion strains, locus YOR316C, strain cot1, stronger effect = lower value 0.98 | S. cerevisiae deletion strains, locus YPL051W, strain arl3, stronger effect = lower value 1.01 | S. cerevisiae deletion strains, locus YPL055C, strain LGE1, stronger effect = lower value 0.965 | S. cerevisiae deletion strains, locus YPL078C, strain atp4, stronger effect = lower value 0.999 | S. cerevisiae deletion strains, locus YPL106C, strain sse1, stronger effect = lower value 0.976 | S. cerevisiae deletion strains, locus YPL240C, strain hsp82, stronger effect = lower value 0.989 | S. cerevisiae deletion strains, locus YPL256C, strain CLN2, stronger effect = lower value 0.943 | S. cerevisiae deletion strains, locus YPR119W, strain clb2, stronger effect = lower value 0.994 | S. cerevisiae deletion strains, locus YPR141C, strain kar3, stronger effect = lower value 0.97 | S. cerevisiae deletion strains, locus YPR163C, strain tif3, stronger effect = lower value 0.991 | S. cerevisiae deletion strains, locus YPR167C, strain met16, stronger effect = lower value 0.98 | S. cerevisiae deletion strains, strain wtn01, stronger effect = lower value 0.997 | S. cerevisiae strains, strain wild type, stronger effect = lower value 0.996
active: S. cerevisiae deletion strains, locus YPL241C, strain CIN2, stronger effect = lower value 1.07 [resistant]
